The campaign covered roughly 230,000 compounds. About 1,500 (0.65%) were called active.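 Rule for the calls: active = pattern-corrected inhibition of lipid staining of at least 50% with the nuclear-stain viability signal not falling by more than 50%; inactive = the rest, inconclusive results apart.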 What follows is part of a selection rich in actives, with near analogues and random picks from the rest.

A short description of the experiment: TAG lipid buildup reduction in H9c2 cells – cell-based, uHTS, fluorescence, primary screen (AID 651582).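 For inhibition: 0% = DMSO wells and 100% = triacsin C control wells.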 The note with it: Nile Red lipid (TAG) fluorescence, at 12.5 µM, cells loaded with 200 µM oleic acid; DAPI nuclei signal change (viability), lower = more cytotoxic: measured here: DAPI nuclei count viability; inhibition: stronger effect = higher value.
The term inhibition denotes the drop in the measured response relative to a control, in per cent. With `O=C(CCl)NNc1nc(-c2ccccc2)c2cc(Cl)ccc2n1`, the DAPI nuclei signal change (viability), lower = more cytotoxic came to -5.54% and the inhibition is 4.04% (inactive).

For `COc1ccc(OCC(=O)NNC(=O)c2ccc(-c3ccccc3)cc2)cc1`, the DAPI nuclei signal change (viability), lower = more cytotoxic is -4.12% and the inhibition was -6.97% (inactive).

With `CC(=O)Oc1ccc(Cn2c(C)c(C(=O)NCc3ccc(C#N)cc3)sc2=O)cc1`, the DAPI nuclei signal change (viability), lower = more cytotoxic is -0.306% and the inhibition was -4.77% (inactive).

On to `COc1ccc(NC(=O)CN(C)CC(=O)Nc2cccc(C(F)(F)F)c2)cc1`, for which the DAPI nuclei signal change (viability), lower = more cytotoxic came to 6.16% and the inhibition was -9.17% (inactive).

As to `O=C1c2ccccc2C(=O)c2c1cccc2N1CCN(C/C=C/c2ccccc2)CC1`, the DAPI nuclei signal change (viability), lower = more cytotoxic is 3.54% and the inhibition was 59.1% (active).

As for `Cc1nc2c(OCC(=O)C(C)(C)C)cccn2c1N(C)Cc1cccs1`, the DAPI nuclei signal change (viability), lower = more cytotoxic came out at 21.8% and the inhibition is -5.32% (inactive).

For `COc1ccc2sc(-c3ccc(S(C)(=O)=O)cc3)c(-c3ccc(C(N)=O)cc3)c2c1`, the DAPI nuclei signal change (viability), lower = more cytotoxic turned out to be -5.68% and the inhibition was 33.1% (inactive).

As for `O=C(CCN1CCN(C/C=C/c2ccccc2)CC1)Nc1cccc(F)c1`, the DAPI nuclei signal change (viability), lower = more cytotoxic was 11.8% and the inhibition was 13.2% (inactive).

As to `COc1ccc(CNC(=O)C[C@H]2C[C@H](C(=O)N3CCOCC3)[C@@]3(CCC4CCCC4)c4[nH]c5ccc(Cl)cc5c4CCN3C2=O)cc1OC`, the DAPI nuclei signal change (viability), lower = more cytotoxic was 0.251% and the inhibition is 63.8% (active).

Turning to `CCN1C(=O)/C(=C\N2CCOCC2)SC1=S`, the DAPI nuclei signal change (viability), lower = more cytotoxic is 1.56% and the inhibition was 1.92% (inactive).

Turning to `COC(=O)c1ccc(CN2CCCC(C(=O)Nc3cccc(-n4cnnn4)c3)C2)cc1` (stereo unspecified), the DAPI nuclei signal change (viability), lower = more cytotoxic is 3.39% and the inhibition was -0.9% (inactive).

Take `O=C(CN1C(=O)NC2(CCOc3ccccc32)C1=O)Nc1cccc([N+](=O)[O-])c1` (stereo unspecified): the DAPI nuclei signal change (viability), lower = more cytotoxic is -0.437% and the inhibition is 29.8% (inactive).

Turning to `COCCNc1ncnc2c1ncn2[C@H]1CN(CCN2CCOCC2)C[C@@H](CO)O1`, the DAPI nuclei signal change (viability), lower = more cytotoxic was -0.911% and the inhibition was 0.573% (inactive).

`CC(=O)c1ccc(Oc2cc(C)nc(-n3nc(C)cc3C)n2)cc1`: the DAPI nuclei signal change (viability), lower = more cytotoxic is -32.4% and the inhibition was 61.3% (active).

Turning to `COc1ccc(-c2cc(NC=O)c3ncc(-c4ccccc4)n3c2)cc1OC`, the DAPI nuclei signal change (viability), lower = more cytotoxic was -14.8% and the inhibition was 19.6% (inactive).

Consider `COC(=O)c1ccc(-c2c(-c3ccccc3)ncc3cc(OC)c(OC)cc23)cc1`, for which the DAPI nuclei signal change (viability), lower = more cytotoxic is -46.2% and the inhibition was 70.6% (active).

On to `O=C1CC2(CCN(C(=O)COc3ccc(F)cc3)CC2)Oc2ccccc21`, for which the DAPI nuclei signal change (viability), lower = more cytotoxic was -14.6% and the inhibition was 21.4% (inactive).

Take `COc1cc(/C=C2\Oc3ccc(C#Cc4ccc(O)cc4)cc3C2=O)cc(OC)c1`: the DAPI nuclei signal change (viability), lower = more cytotoxic is -0.886% and the inhibition is 120% (active).

As to `COc1ccc(C(=O)Nc2nc(-c3ccc(OC)cc3)c(-c3ccc([N+](=O)[O-])cc3)s2)cc1`, the DAPI nuclei signal change (viability), lower = more cytotoxic is -4.41% and the inhibition was 61.8% (active).

As for `O=C(Nc1nc2ccc([N+](=O)[O-])cc2s1)c1ccncc1`, the DAPI nuclei signal change (viability), lower = more cytotoxic was 12.5% and the inhibition was -10.5% (inactive).

In the case of `CN(CCc1ccccc1)C(=O)c1cccc(NC(=O)Cc2ccc([N+](=O)[O-])cc2)c1`, the DAPI nuclei signal change (viability), lower = more cytotoxic is -3.23% and the inhibition was -35% (inactive).

Turning to `COC(=O)c1ccc(NCc2cc(O)ccc2O)cc1`, the DAPI nuclei signal change (viability), lower = more cytotoxic is -40.6% and the inhibition was 54.7% (active).

In the case of `CCCC(=O)Nc1nc2ccc(NC(=O)c3c(F)c(F)c(OC)c(F)c3F)cc2s1`, the DAPI nuclei signal change (viability), lower = more cytotoxic was -22.6% and the inhibition is 70% (active).

`COc1ccc(S(=O)(=O)N(C)C)cc1NC(=O)COC(=O)c1n[nH]c2ccccc12`: the DAPI nuclei signal change (viability), lower = more cytotoxic is -4.57% and the inhibition was 4.68% (inactive).

With `CCCC(=O)N1CCC1(C)C(=O)NS(=O)(=O)c1ccc(Cl)cc1` (stereo unspecified), the DAPI nuclei signal change (viability), lower = more cytotoxic was determined as 2.06% and the inhibition is 6.55% (inactive).

As for `CCCCCC(=O)Nc1ccc2oc(-c3ccncc3)nc2c1`, the DAPI nuclei signal change (viability), lower = more cytotoxic is -5.68% and the inhibition is 4.08% (inactive).

Take `CCn1c2ccccc2c2cc(NC(=O)CNC)ccc21`: the DAPI nuclei signal change (viability), lower = more cytotoxic is -1.08% and the inhibition is 10.2% (inactive).

As for `N#Cc1ccc(-c2ccc3nccn3c2)cc1`, the DAPI nuclei signal change (viability), lower = more cytotoxic was 18.4% and the inhibition is -21.5% (inactive).

Take `CC(=O)NC(c1ccccc1)c1nc(-c2cccc(C(C)C)c2)cs1` (stereo unspecified): the DAPI nuclei signal change (viability), lower = more cytotoxic is -1.3% and the inhibition is 8.58% (inactive).

Take `C=CCC[C@@H](Cc1ccc(F)cc1)C(=O)OC[C@H](Cc1c[nH]c2ccccc12)NC(=O)[C@@H](CC=C)CC(=O)N(CCO)Cc1ccccc1`: the DAPI nuclei signal change (viability), lower = more cytotoxic was -6.98% and the inhibition is 68% (active).

Take `COc1ccc(-c2ccc(CN3C(CC(C)C)C(=O)N(Cc4cn(CC5CCCCC5)nn4)CCS3(=O)=O)cc2)cc1` (stereo unspecified): the DAPI nuclei signal change (viability), lower = more cytotoxic was -3.84% and the inhibition is 14.3% (inactive).

On to `NC(=O)c1ncn([C@@H]2O[C@H](CN=C3NS(=O)(=O)c4ccccc43)[C@@H](O)[C@H]2O)n1`, for which the DAPI nuclei signal change (viability), lower = more cytotoxic was -1.84% and the inhibition is 13.5% (inactive).

For the compound `CCC1CCCCN1C(=S)NC(=O)c1ccco1` (stereo unspecified), the DAPI nuclei signal change (viability), lower = more cytotoxic was -3.85% and the inhibition is -2.4% (inactive).

`C(=N/Nc1cc(N2CCOCC2)nc(N2CCOCC2)n1)/c1ccccc1`: the DAPI nuclei signal change (viability), lower = more cytotoxic was -80.2% and the inhibition is 126% (inactive).

Take `O=C(Nc1ccccc1)Oc1cccc2cccnc12`: the DAPI nuclei signal change (viability), lower = more cytotoxic worked out at -22.4% and the inhibition was 63.4% (active).

In the case of `O=C(COC(=O)c1ccc(F)cc1)NCC1COc2ccccc2O1` (stereo unspecified), the DAPI nuclei signal change (viability), lower = more cytotoxic is -0.149% and the inhibition was 4.29% (inactive).

In the case of `CC1=C(C(=O)N(C)C)CC(CC(=O)NCCc2ccccn2)C(=O)N1CCC1=CCCCC1` (stereo unspecified), the DAPI nuclei signal change (viability), lower = more cytotoxic is -8.79% and the inhibition was -1.46% (inactive).

For `COc1ccc(OC)c(NC(=O)C2CCCN2S(=O)(=O)c2ccc3c(c2)CC(C)N3C(C)=O)c1` (stereo unspecified), the DAPI nuclei signal change (viability), lower = more cytotoxic is -10.6% and the inhibition was -4.08% (inactive).

For the compound `O=C(OCCN1C(=O)c2ccccc2C1=O)[C@@H]1CC(O)CN1S(=O)(=O)c1ccccc1[N+](=O)[O-]` (stereo partly specified), the DAPI nuclei signal change (viability), lower = more cytotoxic was -0.22% and the inhibition is -9.02% (inactive).

In the case of `O=C(COC(=O)/C=C/c1ccc(Cl)cc1)NC1CCS(=O)(=O)C1` (stereo unspecified), the DAPI nuclei signal change (viability), lower = more cytotoxic was -1.68% and the inhibition is 1.31% (inactive).

In the case of `O=C(Nc1ccc(-c2csc(Nc3cccc(C(F)(F)F)c3)n2)cc1)c1cccc(C(F)(F)F)c1`, the DAPI nuclei signal change (viability), lower = more cytotoxic was found to be -19.5% and the inhibition was 51.9% (active).

With `CC(=O)NC(c1cccc(F)c1)c1nc(-c2cccc(F)c2)cs1` (stereo unspecified), the DAPI nuclei signal change (viability), lower = more cytotoxic is 2.1% and the inhibition is -15.8% (inactive).

Consider `Cc1ccc(S(=O)(=O)N2CCN(C(=O)c3cc(S(=O)(=O)N4CCOCC4)ccc3F)CC2)cc1`, for which the DAPI nuclei signal change (viability), lower = more cytotoxic was -10.8% and the inhibition is 2.68% (inactive).

Regarding `Cc1cc(NC(=O)CSc2nc3c(cc2C#N)CCCCC3)no1`, the DAPI nuclei signal change (viability), lower = more cytotoxic was 24% and the inhibition is 6.4% (inactive).

For `CS(=O)(=O)/C(C#N)=C/c1cccn1S(=O)(=O)c1ccc([N+](=O)[O-])cc1`, the DAPI nuclei signal change (viability), lower = more cytotoxic amounted to 8.58% and the inhibition was -3.62% (inactive).

`COc1cc(NC(=O)c2cc(-c3ccc(F)cc3OC(C)C)n[nH]2)cc(OC)c1OC`: the DAPI nuclei signal change (viability), lower = more cytotoxic is -6.58% and the inhibition was 5.57% (inactive).

With `CN(C)C(=O)c1cccc(-c2cnc3c(NC=O)cc(-c4ccc(F)cc4)cn23)c1`, the DAPI nuclei signal change (viability), lower = more cytotoxic amounted to -3.97% and the inhibition is 30.4% (inactive).

With `COc1cc(Cn2c3ccc(NC(=O)CC(C)c4ccccc4)cc3c(=O)n2C)ccc1F` (stereo unspecified), the DAPI nuclei signal change (viability), lower = more cytotoxic is 6.84% and the inhibition was 4.12% (inactive).

Values taken from PubChem BioAssay AID651582 (Sanford-Burnham Center for Chemical Genomics, 2012).
